For 52 molecules, activity increase over dofetilide control, less the hit threshold results are on record in PubChem BioAssay AID1835 (Johns Hopkins Ion Channel Center, 2009).

Screen size: about 2,400 compounds; about 750 (31%) were called active. Some of the results follow. A number with no mark means an inactive call.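 How the source made its calls: active means median signal gain over dofetilide-blocked control wells reaching their mean plus 3 SD, so readout 1 at least 0; inactive means the rest.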

The assay deals with Voltage-gated inwardly rectifying potassium channel KCNH2 (Homo sapiens) (UniProt Q12809). As to the kind of experiment: hERG protection against dofetilide inhibition, confirmation, cell-based, thallium flux, duplicate retest, dofetilide IC70 (AID 1835). As to conditions: hERG cell line, FluxOR thallium flux, dofetilide-blocked; at 10 µM; active compounds read high. For orientation: The hERG channel carries a current that helps repolarise heart muscle cells.
Voltage-gated inwardly rectifying potassium channel KCNH2 (Homo sapiens), sequence (Q12809 whole entry, looked up): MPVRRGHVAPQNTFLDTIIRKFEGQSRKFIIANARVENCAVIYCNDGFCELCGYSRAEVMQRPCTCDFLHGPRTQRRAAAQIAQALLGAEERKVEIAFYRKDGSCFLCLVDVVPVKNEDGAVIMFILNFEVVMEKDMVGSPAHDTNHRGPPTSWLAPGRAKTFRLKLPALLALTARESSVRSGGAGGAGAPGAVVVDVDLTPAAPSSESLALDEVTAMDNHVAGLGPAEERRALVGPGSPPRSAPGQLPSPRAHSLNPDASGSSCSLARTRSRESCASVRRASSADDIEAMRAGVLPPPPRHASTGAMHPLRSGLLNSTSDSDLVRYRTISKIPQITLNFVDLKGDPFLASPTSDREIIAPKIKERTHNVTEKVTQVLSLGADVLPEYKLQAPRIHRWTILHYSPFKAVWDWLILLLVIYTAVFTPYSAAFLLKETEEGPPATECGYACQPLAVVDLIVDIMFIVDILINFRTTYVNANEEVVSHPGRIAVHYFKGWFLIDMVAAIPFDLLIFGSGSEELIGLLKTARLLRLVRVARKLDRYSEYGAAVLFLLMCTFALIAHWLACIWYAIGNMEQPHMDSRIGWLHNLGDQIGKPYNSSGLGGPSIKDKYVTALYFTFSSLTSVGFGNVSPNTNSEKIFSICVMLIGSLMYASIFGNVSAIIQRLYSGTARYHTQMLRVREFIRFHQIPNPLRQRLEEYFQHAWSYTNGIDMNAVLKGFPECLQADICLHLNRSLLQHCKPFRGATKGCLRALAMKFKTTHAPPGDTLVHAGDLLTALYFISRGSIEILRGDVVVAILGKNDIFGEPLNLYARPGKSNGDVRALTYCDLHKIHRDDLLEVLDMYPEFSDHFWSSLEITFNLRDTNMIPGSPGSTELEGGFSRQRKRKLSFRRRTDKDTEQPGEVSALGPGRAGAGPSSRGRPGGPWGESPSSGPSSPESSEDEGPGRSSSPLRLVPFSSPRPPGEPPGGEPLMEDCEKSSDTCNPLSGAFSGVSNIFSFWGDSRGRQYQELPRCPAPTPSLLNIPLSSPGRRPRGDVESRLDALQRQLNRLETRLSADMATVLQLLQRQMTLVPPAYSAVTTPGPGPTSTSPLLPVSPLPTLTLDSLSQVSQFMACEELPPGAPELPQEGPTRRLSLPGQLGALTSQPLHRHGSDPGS
With `COc1cccc(OCC(=O)NNC(=O)C(=O)Nc2cccc(C)c2)c1`, the activity increase over dofetilide control, less the hit threshold was 50% (active). On to `CCc1nnc(NC(=O)C2CCCCN2S(=O)(=O)c2ccccc2)s1` (configuration not stated), for which the activity increase over dofetilide control, less the hit threshold is -16%. As for `COc1cccc(C=NCC(C)N=Cc2cccc(OC)c2O)c1O` (configuration not stated), the figure is 7% (active); as for `N/C(=N\OCc1ccccc1)c1nonc1N`, -16%; as for `CC1(C)CC2(CCO1)C(Nc1ccccc1)=NC(=S)N2CC(N)=O` (configuration not stated), -15%. To `Cc1cc(C)cc(OCc2nnc(SCC(=O)Nc3ccccc3)o2)c1` belongs -19%; to `CCC(=O)NC(=S)NNC(=O)c1ccccc1[N+](=O)[O-]`, -3%. With `COc1ccccc1-n1cnc2sc(C)c(C)c2c1=O`, the activity increase over dofetilide control, less the hit threshold was -6%.

With `CCOC(=O)c1nnn(CC(=O)Nc2ccccc2OC)c1C(=O)OCC`, the activity increase over dofetilide control, less the hit threshold is -3%. As for `COc1cccc(C(=O)/C=C/Nc2ccc(S(=O)(=O)Nc3cnc4ccccc4n3)cc2)c1`, the figure is -22%; as for `COc1ccc(NC(=O)CSCC(=O)Oc2c(OC)cccc2OC)cc1`, -26%; as for `COc1ccc(C)cc1S(=O)(=O)NC1CCCCC1`, -5%. Take `O=C(NC(=S)N1CCCc2ccccc21)c1ccccc1`: the activity increase over dofetilide control, less the hit threshold was -18%. On to `C=CCn1c(N2CCCCCC2)nc2c1c(=O)n(C)c(=O)n2C`, for which the activity increase over dofetilide control, less the hit threshold is -7%. Take `COC(=O)Sc1nnc(-c2ccc(Br)cc2)o1`: the activity increase over dofetilide control, less the hit threshold is -2%. As for `COc1ccccc1C(=O)NNC(=O)C(=O)Nc1ccc(C)cc1`, the figure is 77% (active); as for `O=[N+]([O-])c1ccc(CSc2nnc(SCc3ccc(Cl)cc3)s2)cc1`, 0%; as for `O=C(Nc1ccsc1C(=O)O)c1ccccc1Cl`, -16%. For the molecule `CCOC(=O)C1CCCN(C(=S)NC(=O)/C=C/c2ccc(F)cc2)C1` (configuration not stated), the activity increase over dofetilide control, less the hit threshold is -6%. Consider `Cc1csc(NC(=S)NC(=O)c2ccccc2)n1`, for which the activity increase over dofetilide control, less the hit threshold was 10% (active). `COC(=O)c1ccnc(/C=N/O)c1`: the activity increase over dofetilide control, less the hit threshold is -13%. As for `S=c1nn[nH]n1C12CC3CC(CC(C3)C1)C2`, the figure is 27% (active).

On to `C/C(=N/NC(=O)c1sc(NS(=O)(=O)c2ccccc2)nc1C)c1sc(N)nc1C`, for which the activity increase over dofetilide control, less the hit threshold is -15%.

On to `Cc1noc(C)c1COc1cccc(C(=O)NCc2cccc(Cl)c2)c1`, for which the activity increase over dofetilide control, less the hit threshold is -18%. On to `S=C(Nc1ccc(Cl)cc1)c1nc2ccccc2s1`, for which the activity increase over dofetilide control, less the hit threshold was 46% (active). Turning to `Cc1ccc(NC(=O)CN2C(=O)S/C(=C/c3ccc(-c4cc(C(=O)O)ccc4C)o3)C2=O)cc1C`, the activity increase over dofetilide control, less the hit threshold is -29%. Regarding `O=c1c(-c2ccccc2)[n+]([O-])c2ccccc2n1O`, the activity increase over dofetilide control, less the hit threshold was -10%. To `CC(C)(C)n1nnnc1C(c1cccs1)N1CCN(Cc2ccccc2)CC1` (configuration not stated) belongs -6%; to `CC(=O)c1c(C)nc(C)nc1NC(=O)C(C)C`, -16%; to `CC1=NN(c2ccccc2)C(=O)C1C(=O)c1ccc(Cl)cc1` (configuration not stated), -5%. To `Cc1ccc(/C(O)=C/C(=O)C(=O)NC23CC4CC(CC(C4)C2)C3)cc1` belongs 10% (active); to `CCOC(=O)c1c(/N=C/C2=C(O)CCCC2=O)sc2c1CCCC2`, -14%. As for `C=CCn1c(=S)[nH]c2cc(-c3ccccc3)sc2c1=O`, the figure is 6% (active). As to `CC(C)Oc1cccc(C(=O)NC(=S)N2CCN(c3ccc(C(F)(F)F)cc3[N+](=O)[O-])CC2)c1`, the activity increase over dofetilide control, less the hit threshold was -8%.

For the molecule `CCc1nnc(NC(=O)CSc2nc(-c3ccccc3)cc(-c3ccc(OC)cc3)c2C#N)s1`, the activity increase over dofetilide control, less the hit threshold is 11% (active).

For `CCCOc1ccc(OC(=O)c2ccc(Br)o2)cc1`, the activity increase over dofetilide control, less the hit threshold was 14% (active).

With `CC1(C)CC2CC(C)(CN2C(=S)NC(=O)c2ccccc2Cl)C1` (configuration not stated), the activity increase over dofetilide control, less the hit threshold was 28% (active). To `O=C(NC(=S)Nc1cccc(C(F)(F)F)c1)c1csnn1` belongs 102% (active). As for `CCOC(=O)N1CCN(c2c(-c3ccc(C)c(C)c3)c(=O)c2=O)CC1`, the figure is 1% (active); as for `O=[N+]([O-])c1ccc(S(=O)(=O)Nc2ccc(S(=O)(=O)N3CCCC3)cc2)cc1`, -23%; as for `Clc1cccc(-c2ccc(C=Nc3ccc(N4CCOCC4)cc3)o2)c1Cl`, -12%.

For `O=C(NC(=S)Nc1ccccc1Br)c1ccco1`, the activity increase over dofetilide control, less the hit threshold is -1%.

With `C=CCn1c(SCC(=O)NCC2CCCO2)nnc1-c1ccccc1` (configuration not stated), the activity increase over dofetilide control, less the hit threshold was -1%. As for `CC12CCC(C(=O)NCc3ccc4c(c3)OCO4)(CC1=O)C2(C)C` (configuration not stated), the figure is 5% (active); as for `O=C(NC(=S)NCc1ccc(-c2nc3ccccc3s2)cc1)c1ccco1`, -2%. To `Cc1c(C(=O)NN2CCN(C)CC2)cccc1[N+](=O)[O-]` belongs -16%; to `O=C(O)c1ccccc1NC(=O)c1cc2ccccc2oc1=O`, 10% (active). As for `CCOC(=O)CP(=O)(c1ccccc1)c1ccccc1`, the figure is -9%; as for `Cc1ccc(S(=O)(=O)N2C(=O)/C(=C3\SC(=S)NC3=O)c3ccccc32)cc1`, -6%. Turning to `CC(C)N(Cc1ccccc1)C(=S)NC(=O)C1(C)CC1(Cl)Cl` (configuration not stated), the activity increase over dofetilide control, less the hit threshold was 35% (active).

`Cc1cccc(/C=C2/S/C(=N/N=C3\CC4CCC3(C)C4(C)C)NC2=O)c1` (configuration not stated): the activity increase over dofetilide control, less the hit threshold is 5% (active). To `Cc1ccc(NC(=O)C2C3CCC(O3)C2C(=O)O)cc1C` (configuration not stated) belongs -1%.
